Source: PubChem BioAssay (National Center for Advancing Translational Sciences (NCATS))
TDP1 block: inhibitors of human tyrosyl-DNA phosphodiesterase TDP1. recombinant TDP1, AlphaScreen DNA substrate cleavage. Potency, µM (top dose mostly 130 µM), without a hit: at the highest dose activity change, negative = inhibition, most hits filed as inhibitors. actives 0.28% (n = 350,000). Q9NUW8; also: potency is read from the fitted curve at half-maximal effect; % is scaled to controls: 0 for no effect and ±100 for the full control effect; nearly all actives have a fitted effect of over 40% in size
Target sequence (Q9NUW8 whole entry, looked up): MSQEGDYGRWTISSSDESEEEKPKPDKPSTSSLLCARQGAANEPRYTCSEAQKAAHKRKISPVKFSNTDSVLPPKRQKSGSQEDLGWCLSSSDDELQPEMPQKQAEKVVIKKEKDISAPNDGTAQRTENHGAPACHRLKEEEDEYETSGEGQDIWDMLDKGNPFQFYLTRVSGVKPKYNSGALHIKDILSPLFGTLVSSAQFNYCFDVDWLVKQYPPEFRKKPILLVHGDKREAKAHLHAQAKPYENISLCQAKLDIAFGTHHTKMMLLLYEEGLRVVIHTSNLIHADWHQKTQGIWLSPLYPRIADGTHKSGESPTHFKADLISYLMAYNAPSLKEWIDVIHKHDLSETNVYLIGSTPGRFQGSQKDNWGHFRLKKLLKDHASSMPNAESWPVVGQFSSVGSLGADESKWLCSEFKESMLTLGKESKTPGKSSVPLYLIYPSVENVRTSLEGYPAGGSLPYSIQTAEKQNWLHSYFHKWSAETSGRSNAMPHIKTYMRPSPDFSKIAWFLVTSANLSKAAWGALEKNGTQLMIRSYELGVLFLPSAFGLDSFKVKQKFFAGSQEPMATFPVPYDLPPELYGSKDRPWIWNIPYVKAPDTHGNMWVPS
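Enzyme-compound mixtures sat 15 min at room temperature, followed by a 5 min reaction with 15 nM final substrate and 10 min with AlphaScreen beads. Recombinant human Tdp1 was used at 1 nM final.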
TDP1 cell noCPT: qHTS for Inhibitors of human tyrosyl-DNA phosphodiesterase 1 (TDP1): qHTS in cells in absence of CPT. DT40 Tdp1-/- hTDP1 cells, no CPT, ATP luminescence, 48 h. actives 15% (n = 420,000). Potency, µM (titrated, usually from 46.2 µM), for the others: top-dose activity change, negative = growth inhibition, actives largely listed as inhibitors; also: potency is read from the fitted curve at half-maximal effect; % is scaled to controls: 0 for no effect and ±100 for the full control effect; nearly all actives have a fitted effect of over 55% in size
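Growth kinetics read by CellTiter-Glo luminescence after ≥48 hr at 37 °C. Cells: DT40 Tdp1-/- stably carrying human TDP1, 400 per well, compound exposure in the absence of CPT (DMSO vehicle).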
HepG2 viability: HepG2 cytotoxicity, counter-screen for TGF-b inhibitors. HepG2 CAGA-GFP viability, ATP luminescence, 18 h. Potency, µM (titrated, usually from 46.1 µM), without a hit: top-dose activity change, negative = cytotoxicity, usual class: cytotoxic. actives 0.76% (n = 410,000). AID 588856; also: potency is read from the fitted curve at half-maximal effect
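HepG2 CAGA-GFP cells (1000/well, DMEM with 1% FBS) received compound, then TGF-beta at 500 pg/mL final, and were incubated 18 hours at 37 degrees C. Viability was read by CellTiter-Glo luminescence. Media-only wells were set as complete cell-killing and DMSO as no toxicity.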
IL1B secr inh: blocks inflammasome-driven IL-1 beta release. actives 4.7% (n = 360,000). activity change, % at 57.5 µM. THP-1 LPS/ATP IL-1B secretion, AlphaLISA, 16 h; hits give low values; in the data active = activity change below about -50%; inconclusive = mostly about -30% to -49%; also: % is scaled to controls: 0 for no effect and ±100 for the full control effect
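Secreted IL-1B measured by AlphaLISA bead assay after 16 h compound exposure of THP-1 cells; compounds (final up to 57.5 uM) added 1 h before LPS (250 ng/mL) and ATP (1.25 mM) stimulation; lower signal means less secretion.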
TDP1 cell CPT: growth inhibition of DT40 Tdp1-/-;hTDP1 cells with camptothecin (screen for TDP1 inhibitors); actives 12% (n = 420,000); AID 686979; chicken DT40 Tdp1-/-;hTDP1 cells + 20 nM CPT, ATP luminescence, 48 h; Potency, µM (titrated, usually from 46.2 µM), for inactives: at the top dose activity change, negative = growth inhibition, actives largely listed as inhibitors; also: potency is read from the fitted curve at half-maximal effect; % is scaled to controls: 0 for no effect and ±100 for the full control effect; nearly all actives have a fitted effect of over 55% in size
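Cell growth measured by CellTiter-Glo luminescence after a minimum 48 h, 37 C compound exposure with 20 nM CPT in Tdp1-knockout DT40 cells stably expressing hTDP1, seeded 400/well; qHTS titration format.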
TGFb inhibitor: TGF-b pathway inhibition; HepG2 CAGA-GFP TGF-b/SMAD3 reporter, GFP fluorescence, 18 h; TGF-beta stimulated, 500 pg/mL final; Potency, µM (highest dose often 46.1 µM), inactives show top-dose activity, negative = inhibition, hits mostly inhibitors; actives 1.2% (n = 410,000); AID 588855; also: potency is read from the fitted curve at half-maximal effect; % is scaled to controls: 0 for no effect and ±100 for the full control effect; nearly all actives have a fitted effect of over 65% in size
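HEPG2 CAGA-GFP, 1000 cells/well; 2 h settle, 37 C; cpd via pin tool; TGF-b 500 pg/mL final; 18 h, 37 C; GFP imaging ex488/em500-530; %Activity normalised to -TGF-b and +DMSO controls; CRC fit, curve class.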
* = called active by the depositor; u = inconclusive; x = not tested or not shown; [ ] = remark or other dose. Only some compounds are listed: those with a hit (about 19% of all), similar ones and a draw of the others. Unless noted, calls follow the shape of the dose curve; as a rule, active = well fitted curve in the direction sought with a large enough effect; inconclusive = small, poorly fitted or top-dose-only effect, or another doubt; inactive = no such curve, though single readings can be large; an effect the other way counts as inactive or inconclusive.

SMILES	TDP1 block	TDP1 cell noCPT	HepG2 viability	IL1B secr inh	TDP1 cell CPT	TGFb inhibitor
COc1ccc(CCNCc2csc3nc4ccccc4n23)cc1OC	7%	9.2µM*	-11%	-7	12µM*	u
CCn1c(=O)c2c(nc(SCC(=O)N3CCCC(C)C3)n2C)n(C)c1=O (stereo not drawn)	-8%	-11%	-2%	48	-5%	1%
COc1cccc(C(C)(O)c2nc(-c3ccc(N(C)C)cc3)cs2)c1 (stereo not drawn)	x	21µM*	-13%	-19	18µM*	u
Nc1ccc(-c2nc3c(Cl)cc(N)cc3[nH]2)cc1	10%	7.3µM*	-9%	u	5.8µM*	-12%
Cc1cc(C)c2cccc(NC(=S)NC(=O)c3ccccc3)c2n1	8%	13µM*	-11%	22	16µM*	-20%
CC1(C)CC(=O)c2cc(C(=O)Nc3ccccc3)c(=O)[nH]c2C1	x	u	1%	x	-24%	28%
O=C(c1ccco1)N1CCN(C(=O)c2ccc(-c3ccc([N+](=O)[O-])cc3)o2)CC1	35µM*	u	0%	-3	23µM*	2%
O=S(=O)(c1cccc(-c2nnc(SCc3ccc(Cl)cc3)o2)c1)N1CCCCC1	-6%	23µM*	6%	5	8.2µM*	0%
CC(C)N1CCc2c(sc(NC(=O)C3CCCCC3)c2C(N)=O)C1	x	u	-22%	-55*	u	-26%
CSCc1nc2sc(C(=O)Nc3nc(C)cs3)c(C)c2c(=O)[nH]1	3%	u	-13%	57	u	6%
COc1ccc(-c2csc(C(O)c3ccc(F)cc3)n2)cc1 (stereo not drawn)	x	u	-11%	19	u	-4%
C/C(=N/OC(=O)C1CC1c1ccccc1)c1ccccc1 (stereo not drawn)	x	6%	5%	7	u	10%
COCC(=O)NCc1nc2cccnc2n1Cc1ccc(F)cc1	1%	-1%	1%	x	14%	-3%
O=C(O)CCC(=O)NNC(=O)COc1ccc2ccccc2c1Br	-2%	5%	-14%	3	0%	21%
CCc1cc(=O)oc2cc(C)cc(OCC(=O)NCCN3CCOCC3)c12	1%	4%	1%	10	4%	-2%
CCC(CC)NC(=O)c1cccc(Oc2ccccc2)c1	0%	u	1%	-11	-12%	-2%
CC(CNCCCn1ccc(NC(=O)OCc2ccccc2)nc1=O)c1ccccc1 (stereo not drawn)	x	u	-6%	u	23µM*	-6%
CN(C)CCNC(=O)c1[nH]c(C(F)(F)F)nc1-c1ccccc1	x	6%	16%	8	4%	9%
CCCNC(=O)c1cc(C2CCCN(C(=O)c3ccc4ccccc4c3)C2)on1 (stereo not drawn)	x	23µM*	-8%	16	18µM*	16%
Cc1ccc(S(=O)(=O)CCC(=O)OCc2ccccc2F)cc1	-8%	10%	4%	29	1%	0%
Cc1nc2cc(-c3ccccc3)nn2c(C)c1CCC(=O)NCCc1ccccc1	-3%	u	-23%	x	16µM*	u
CCCCNC(=S)NNC(=O)CCn1nc(C)c(Br)c1C	1%	5.6µM*	-6%	7	6.3µM*	-15%
CC1CN(Cc2cccn2-c2ncccn2)Cc2cc(Cl)ccc2O1 (stereo not drawn)	x	u	x	x	14%[9.04 µM]	x
Fc1ccc(COc2ccc(Br)cc2CNCc2ccncc2)cc1	-4%	u	-16%	-79*	u	5%
CCO[C@@H]1OC(C(=O)N2CCN(Cc3ccc4c(c3)OCO4)CC2)=C[C@H](c2cn(C(C)=O)c3ccccc23)[C@H]1CCCO	8%	u	-23%	u	u	u
SMILES	TDP1 block	TDP1 cell noCPT	HepG2 viability	IL1B secr inh	TDP1 cell CPT	TGFb inhibitor
COC(=O)[C@H](COC(C)(C)C)NC(=O)O[C@@H]1Cc2cc(Br)ccc2O[C@H]1c1cccc(OC)c1	4%	x	x	x	x	x
CCOC(=O)c1c(NC(=O)COc2ccccc2OCC)sc2c1CC(C)(C)NC2(C)C	1%	5.8µM*	-83%	-106*	6.5µM*	-6%
CCn1c(/C=C/c2ccc(O)cc2)nc2ccccc2c1=O	5%	26µM*	-29%	-96*	u	0%
CCCCNC(=O)C(CC)n1c(SCc2cccc(F)c2)nc2ccncc21 (stereo not drawn)	1%	u	0%	x	10µM*	-2%
Nc1c(C(=O)Nc2ccc3c(c2)OCCO3)nnn1Cc1cccc(Br)c1	2%	23µM*	-17%	-51*	u	-5%
COc1ccc(C2CC(c3ccc(Cl)cc3)=NN2c2ccc(S(N)(=O)=O)cc2)cc1 (stereo not drawn)	-9%[56.1 µM]	u	18µM*	-18	u	u
COc1cc2nc(SCC(=O)Nc3cccc(C)c3)n3nc(CCn4c(C)nc5ccccc54)nc3c2cc1OC	-2%	2.6µM*	-17%	x	2.6µM*	-7%
Cn1c(SCc2nc(-c3ccccc3)no2)nnc1-c1ccco1	4%	-6%	-1%	6	-3%	-2%
